According to PubChem BioAssay (NCATS):
Records with an inconclusive call do not appear. Some compounds were tested as several samples or in several runs, with calls that do not always agree. The source made the active and inactive calls. Unless noted, calls follow the shape of the dose curve; as a rule, active = well fitted curve in the direction sought with a large enough effect; inconclusive = small, poorly fitted or top-dose-only effect, or another doubt; inactive = no such curve, though single readings can be large; an effect the other way counts as inactive or inconclusive.

Columns and labels:
[1] = target: Ubiquitin carboxyl-terminal hydrolase 2 (Homo sapiens) (UniProt O75604); assay: qHTS Validation Assay for Inhibitors of Ubiquitin-specific Protease USP2a Using CHOP2 as the Reporter (AID 463106)
Outline: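 10nM USP2 core + cpd, 30min RT; add 25nM Ub-CHOP2/25nM substrate; 60min RT; FI 485/531nm. Buffer Tris pH 8.0, CaCl2, BME, CHAPS. Norm. to NEM = 100% inhibition; time-zero read flags fluorescent artifacts.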

[2] = target: DNA polymerase III PolC-type (Bacillus subtilis (strain 168)) (UniProt P13267); assay: qHTS Validation Assay for the Inhibitors of DNA Replication in Gram-Positive Bacteria (AID 485295);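 also: PicoGreen fluorescence of double-stranded DNA made on primed circular M13 template; series mostly up to about 57 µM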
Outline: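 Reconstituted B. subtilis Pol III holoenzyme (PolC, beta clamp, SSB, primase) preincubated with compound, then M13Gori single-stranded circular template with dNTPs/NTPs added; room temperature reaction. Stopped with EDTA/PicoGreen; dsDNA fluorescence read, EDTA as full-inhibition control.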

[3] = target: Tumor susceptibility gene 101 protein (Homo sapiens) (UniProt Q99816); assay: qHTS Validation Assay for Iinhibitors of HIV-1 Budding by Blocking the Interaction of PTAP/TSG101 (AID 485342; calls by dose curve)
Outline: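 Tsg101 binding domain (10 uM) with FITC-labeled PTAP peptide (50 nM) in HEPES pH 7.5 buffer, 20 min at r.t. with compounds. Binding measured by fluorescence polarization.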

[4] = target: Beta-2 adrenergic receptor (Homo sapiens) (UniProt P07550); assay: qHTS validation assay of beta-arrestin-biased ligands of beta2-adrenergic receptor (AID 485366)
Outline: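 Luminescence from a tTA-responsive luciferase, induced when recombinant beta-arrestin is recruited to recombinant beta2-AR, served as the agonism signal. Cells were exposed to compound for 18 hr at 37 degrees C; titrations spanned up to 46 microM.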

[5] = target: Thioredoxin reductase 1, cytoplasmic (Rattus norvegicus) (UniProt O89049); assay: qHTS Assay for Substrates of Mammalian Selenoprotein Thioredoxin Reductase 1 (TrxR1) (AID 488772);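 also: NADPH fluorescence in the first read after selenite addition and not the 8 min delta; series mostly up to about 57 µM; a drop in NADPH fluorescence below the no-compound background marks a TrxR1 substrate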
Outline: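 Quantitative HTS in Tris-HCl buffer at pH 7.5 with EDTA and Tween-20, using rat TrxR1, 400 uM NADPH and 400 uM selenite (final). A fall in initial NADPH fluorescence relative to background marked substrate behaviour.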

[6] = target: Thioredoxin reductase 1, cytoplasmic (Rattus norvegicus) (UniProt O89049); assay: qHTS Assay for Inhibitors of Mammalian Selenoprotein Thioredoxin Reductase 1 (TrxR1) (AID 488773); conditions: Potency: inhibition; also: nearly all actives have a fitted effect of over 40% in size; also: potency is read from the fitted curve at half-maximal effect
Outline: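 Steps: enzyme (90 nM) plus NADPH (400 uM final), 5 min at ~22 deg C; compound added, 15 min; selenite (400 uM final) added; fluorescence followed for 8 min. Concentration-response curves derived from the normalized delta values.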

[7] = target: M-phase phosphoprotein 8 (Homo sapiens) (UniProt Q99549); assay: qHTS Validation Assay for Inhibitors for MPP8 Chromodomain Interactions with Methylated Histone Tails (AID 488949); also: nearly all actives have a fitted effect of over 55% in size; also: potency is read from the fitted curve at half-maximal effect
Outline: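 MPP8 (50 nM) was pre-bound to 50 nM biotinylated H3(1-18)K9me3 peptide in PBS pH 7.4 with 0.01% Tween-20. Compounds were then added for 30 min at room temperature, and complex disruption was read by AlphaScreen with streptavidin donor and nickel-chelate acceptor beads.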

[8] = target: Chromobox protein homolog 1 (Homo sapiens) (UniProt P83916); assay: qHTS Validation Assay for Inhibitors of HP1-beta Chromodomain Interactions with Methylated Histone Tails (AID 488953); also: nearly all actives have a fitted effect of over 50% in size; also: potency is read from the fitted curve at half-maximal effect
Outline: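 HP1-beta (50 nM) was preincubated 30 min at room temperature with biotinylated H3(1-18)K9me3 peptide (50 nM) in PBS pH 7.4, 0.01% Tween-20, then with compounds 30 min. AlphaScreen signal was read after streptavidin donor/nickel chelate acceptor beads (10 ug/mL final).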

[9] = target: Methanococcus maripaludis chaperonin (MmCpn) (UniProt Q6LX38); assay: High-Throughput Screening for Modulators of Cytosolic Chaperonin Activity: MmCpn Primary Screen (AID 488978);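 also: 50 nM MmCpn enzyme hydrolysing 30 µM ATP at 37 °C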
Outline: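 MmCpn at 50 nM final was preincubated 5 min at RT with compound. ATP was then added at 30 uM final for 10 min at 37 C. ADP formed was detected by Transcreener HTRF (665/590 nm).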

[10] = target: Transient receptor potential cation channel subfamily V member 1 (Homo sapiens) (UniProt Q8NER1); assay: HTS Assay for Compounds that Act as Enhancers of the Vanilloid Receptor 1 (AID 488979)
Outline: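 Calcium influx kinetics via Fluo-8 (480/520 nm) in TRPV1-expressing cells, 2000/well cultured overnight at 35.5C. Compound-alone read 3 min (agonist phase), followed by EC20 capsaicin challenge for 2 min (enhancer phase).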

[11] = target: Thyrotropin receptor (Homo sapiens) (UniProt P16473); assay: qHTS Assay for Antagonists of the Thyroid Stimulating Hormone Receptor (AID 488980); also: series mostly up to about 58 µM
Outline: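 TSHR-transfected HEK293 cells (2000/well) in HEPES-buffered HBSS with 70 uM RO 20-1724 were stimulated with 4 nM TSH (EC80, final) in the presence of compound. cAMP was measured by HTRF competition after lysis and 30 min at RT.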

[12] = target: D(1A) dopamine receptor (Homo sapiens) (UniProt P21728); assay: HTS Assay for Allosteric Agonists of the Human D1 Dopamine Receptor: Primary Screen for Agonists (AID 488981); also: potency is read from the fitted curve at half-maximal effect
Outline: (§1)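 Calcium flux in an inducible, force-coupled HEK293 Trex D1 line (overnight at 30 C): agonist mode is the 180 s kinetic read after compound; potentiator mode is the following 180 s read after dopamine at EC20.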

[13] = qHTS Validation Assay to Find Inhibitors of Chronic Active B-Cell Receptor Signaling (AID 485345; active = well fitted curve in the direction sought with a large enough effect in the main read-out, with a control signal flat, not every such curve was filed as active)
Outline: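 Read-out: ratio of filter-corrected green (IkappaBalpha fusion) to red (native) luciferase signal in doxycycline-induced TMD8 cells after 4 h at 37C. Titration spanned 46 uM–3 nM; Data were normalised to basal cells and 10 uM MG-132 wells.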

[14] = target: ATP-dependent 6-phosphofructokinase (Trypanosoma brucei brucei) (UniProt O15648); assay: qHTS Validation Assay to Find Inhibitors of T. brucei phosphofructokinase (AID 485368); also: potency is read from the fitted curve at half-maximal effect
Outline: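 Activity was normalized between 1x (1.25 nM) PFK wells as no inhibition and enzyme-free wells as full inhibition, from luminescence after ADP-Glo detection of ADP made from 0.5 mM F6P and 0.1 mM ATP over 45 min.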

[15] = target: Flap endonuclease 1 (Homo sapiens) (UniProt P39748); assay: qHTS Validation Assay for the Inhibitors of Human Flap endonuclease 1 (FEN1) (AID 488816)
Outline: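 Readings taken at 0 and 15 min after starting the reaction with 50 nM (final) substrate supplied the signal. Compounds had first sat with 10 nM FEN1 reagent for 15 min at room temperature. Values come from Hill-equation concentration-response fits.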

[16] = target: D(1A) dopamine receptor (Homo sapiens) (UniProt P21728); assay: HTS Assay for Allosteric Agonists of the Human D1 Dopamine Receptor: Primary Screen for Potentiators (AID 488982)
Outline: as §1

[17] = Quantitative high throughput screen for delayed death inhibitors of the malarial parasite plastid, 48 hour incubation (AID 488752); also: nearly all actives have a fitted effect of over 65% in size
Outline: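 Erythrocytes infected with P. falciparum carrying an integrated firefly luciferase reporter (2% hematocrit, 0.1% parasitemia final) were exposed to compounds in RPMI 1640/0.5% Albumax for 48 h at 37 C, 5% CO2. Growth inhibition was scored as reduced luminescence.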

[18] = target: D(1A) dopamine receptor (Homo sapiens) (UniProt P21728); assay: HTS Assay for Allosteric Agonists of the Human D1 Dopamine Receptor: Primary Screen for Antagonists (AID 488983);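 also: calcium flux response to an EC80 dopamine challenge measured with no-wash dye; nearly all actives have a fitted effect of over 65% in size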; also: potency is read from the fitted curve at half-maximal effect
Outline: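 Tetracycline-induced HEK293 T-REx cells expressing force-coupled D1 were plated overnight at 30 C, dye-loaded for calcium, and read kinetically. Compounds were pinned in, then an EC80 dopamine challenge followed after 180 s to reveal antagonism.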

[19] = Quantitative high throughput screen for delayed death inhibitors of the malarial parasite plastid, 96 hour incubation (AID 488745); also: series mostly up to about 29 µM; nearly all actives have a fitted effect of over 70% in size
Outline: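 P. falciparum carrying an integrated firefly luciferase reporter, grown in erythrocytes (2% hematocrit, 0.1% parasitemia final) in RPMI 1640/0.5% Albumax, was exposed to compound for 96 h (two generations) at 37 C, 5% CO2. Luminescence decrease indicated growth inhibition.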

Measured: Potency

Chain of ATP-dependent 6-phosphofructokinase (Trypanosoma brucei brucei) (O15648 whole entry, looked up): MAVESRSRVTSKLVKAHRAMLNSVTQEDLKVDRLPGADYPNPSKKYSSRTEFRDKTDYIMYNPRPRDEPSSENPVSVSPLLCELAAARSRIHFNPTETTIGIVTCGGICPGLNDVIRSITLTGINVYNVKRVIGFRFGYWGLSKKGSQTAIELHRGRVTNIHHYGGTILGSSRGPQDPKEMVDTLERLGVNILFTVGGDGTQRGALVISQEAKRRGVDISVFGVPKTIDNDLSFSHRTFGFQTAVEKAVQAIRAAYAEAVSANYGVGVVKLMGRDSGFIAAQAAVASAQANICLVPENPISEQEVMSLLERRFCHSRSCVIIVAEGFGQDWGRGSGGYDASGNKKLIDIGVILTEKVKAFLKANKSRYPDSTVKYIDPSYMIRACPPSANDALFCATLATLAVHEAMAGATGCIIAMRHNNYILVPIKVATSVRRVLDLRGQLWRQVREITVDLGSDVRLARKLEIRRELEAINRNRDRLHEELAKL
Chain of Ubiquitin carboxyl-terminal hydrolase 2 (Homo sapiens) (O75604 whole entry, looked up): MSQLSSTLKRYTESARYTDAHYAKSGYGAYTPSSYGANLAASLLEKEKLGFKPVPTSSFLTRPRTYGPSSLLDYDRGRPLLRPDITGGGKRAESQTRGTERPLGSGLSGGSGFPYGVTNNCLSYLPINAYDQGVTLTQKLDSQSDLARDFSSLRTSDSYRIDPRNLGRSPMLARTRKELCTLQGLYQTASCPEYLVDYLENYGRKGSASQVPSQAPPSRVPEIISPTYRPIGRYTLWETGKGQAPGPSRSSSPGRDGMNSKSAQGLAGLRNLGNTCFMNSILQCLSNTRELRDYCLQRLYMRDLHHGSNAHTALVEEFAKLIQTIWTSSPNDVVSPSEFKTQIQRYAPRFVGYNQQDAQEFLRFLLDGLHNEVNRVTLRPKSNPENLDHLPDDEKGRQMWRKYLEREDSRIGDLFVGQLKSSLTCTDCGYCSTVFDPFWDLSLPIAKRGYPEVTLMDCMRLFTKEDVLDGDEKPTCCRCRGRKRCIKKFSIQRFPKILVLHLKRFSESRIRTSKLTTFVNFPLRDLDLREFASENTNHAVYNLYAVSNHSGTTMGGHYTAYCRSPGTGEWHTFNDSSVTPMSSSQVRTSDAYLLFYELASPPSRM
Chain of Beta-2 adrenergic receptor (Homo sapiens) (P07550 whole entry, looked up): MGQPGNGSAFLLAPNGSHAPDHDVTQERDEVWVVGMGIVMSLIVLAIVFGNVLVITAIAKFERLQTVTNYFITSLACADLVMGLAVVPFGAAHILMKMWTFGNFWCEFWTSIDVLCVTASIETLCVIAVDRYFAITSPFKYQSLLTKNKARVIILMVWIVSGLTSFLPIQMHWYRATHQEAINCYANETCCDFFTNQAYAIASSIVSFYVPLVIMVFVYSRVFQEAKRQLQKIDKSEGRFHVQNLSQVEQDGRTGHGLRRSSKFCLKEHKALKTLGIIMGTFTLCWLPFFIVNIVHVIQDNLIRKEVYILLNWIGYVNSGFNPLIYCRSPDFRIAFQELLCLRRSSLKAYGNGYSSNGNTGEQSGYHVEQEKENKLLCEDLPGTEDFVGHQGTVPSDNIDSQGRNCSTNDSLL
Chain of Tumor susceptibility gene 101 protein (Homo sapiens) (Q99816 whole entry, looked up, the tested form may be a part): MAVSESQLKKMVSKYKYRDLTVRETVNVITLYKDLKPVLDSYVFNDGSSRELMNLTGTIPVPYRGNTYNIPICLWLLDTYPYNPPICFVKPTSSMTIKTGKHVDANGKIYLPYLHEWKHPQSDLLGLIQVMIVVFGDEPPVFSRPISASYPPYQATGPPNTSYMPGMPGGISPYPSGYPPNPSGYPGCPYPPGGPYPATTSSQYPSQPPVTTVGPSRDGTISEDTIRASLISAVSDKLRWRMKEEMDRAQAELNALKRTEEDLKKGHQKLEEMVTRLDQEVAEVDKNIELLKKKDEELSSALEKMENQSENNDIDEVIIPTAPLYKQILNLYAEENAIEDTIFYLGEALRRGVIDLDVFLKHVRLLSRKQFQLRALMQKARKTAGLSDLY
Chain of Flap endonuclease 1 (Homo sapiens) (P39748 whole entry, looked up): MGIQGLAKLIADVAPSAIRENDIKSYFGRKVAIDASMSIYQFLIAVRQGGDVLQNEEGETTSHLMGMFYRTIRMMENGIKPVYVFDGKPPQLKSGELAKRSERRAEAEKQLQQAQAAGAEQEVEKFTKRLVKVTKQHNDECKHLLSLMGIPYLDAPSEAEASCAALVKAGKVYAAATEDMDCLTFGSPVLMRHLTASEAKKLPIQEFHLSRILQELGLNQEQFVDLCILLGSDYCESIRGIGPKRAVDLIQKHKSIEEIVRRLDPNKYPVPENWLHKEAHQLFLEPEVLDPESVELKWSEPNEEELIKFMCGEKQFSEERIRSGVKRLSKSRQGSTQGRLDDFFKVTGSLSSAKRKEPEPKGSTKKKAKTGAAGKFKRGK
Chain of DNA polymerase III PolC-type (Bacillus subtilis (strain 168)) (P13267 whole entry, looked up): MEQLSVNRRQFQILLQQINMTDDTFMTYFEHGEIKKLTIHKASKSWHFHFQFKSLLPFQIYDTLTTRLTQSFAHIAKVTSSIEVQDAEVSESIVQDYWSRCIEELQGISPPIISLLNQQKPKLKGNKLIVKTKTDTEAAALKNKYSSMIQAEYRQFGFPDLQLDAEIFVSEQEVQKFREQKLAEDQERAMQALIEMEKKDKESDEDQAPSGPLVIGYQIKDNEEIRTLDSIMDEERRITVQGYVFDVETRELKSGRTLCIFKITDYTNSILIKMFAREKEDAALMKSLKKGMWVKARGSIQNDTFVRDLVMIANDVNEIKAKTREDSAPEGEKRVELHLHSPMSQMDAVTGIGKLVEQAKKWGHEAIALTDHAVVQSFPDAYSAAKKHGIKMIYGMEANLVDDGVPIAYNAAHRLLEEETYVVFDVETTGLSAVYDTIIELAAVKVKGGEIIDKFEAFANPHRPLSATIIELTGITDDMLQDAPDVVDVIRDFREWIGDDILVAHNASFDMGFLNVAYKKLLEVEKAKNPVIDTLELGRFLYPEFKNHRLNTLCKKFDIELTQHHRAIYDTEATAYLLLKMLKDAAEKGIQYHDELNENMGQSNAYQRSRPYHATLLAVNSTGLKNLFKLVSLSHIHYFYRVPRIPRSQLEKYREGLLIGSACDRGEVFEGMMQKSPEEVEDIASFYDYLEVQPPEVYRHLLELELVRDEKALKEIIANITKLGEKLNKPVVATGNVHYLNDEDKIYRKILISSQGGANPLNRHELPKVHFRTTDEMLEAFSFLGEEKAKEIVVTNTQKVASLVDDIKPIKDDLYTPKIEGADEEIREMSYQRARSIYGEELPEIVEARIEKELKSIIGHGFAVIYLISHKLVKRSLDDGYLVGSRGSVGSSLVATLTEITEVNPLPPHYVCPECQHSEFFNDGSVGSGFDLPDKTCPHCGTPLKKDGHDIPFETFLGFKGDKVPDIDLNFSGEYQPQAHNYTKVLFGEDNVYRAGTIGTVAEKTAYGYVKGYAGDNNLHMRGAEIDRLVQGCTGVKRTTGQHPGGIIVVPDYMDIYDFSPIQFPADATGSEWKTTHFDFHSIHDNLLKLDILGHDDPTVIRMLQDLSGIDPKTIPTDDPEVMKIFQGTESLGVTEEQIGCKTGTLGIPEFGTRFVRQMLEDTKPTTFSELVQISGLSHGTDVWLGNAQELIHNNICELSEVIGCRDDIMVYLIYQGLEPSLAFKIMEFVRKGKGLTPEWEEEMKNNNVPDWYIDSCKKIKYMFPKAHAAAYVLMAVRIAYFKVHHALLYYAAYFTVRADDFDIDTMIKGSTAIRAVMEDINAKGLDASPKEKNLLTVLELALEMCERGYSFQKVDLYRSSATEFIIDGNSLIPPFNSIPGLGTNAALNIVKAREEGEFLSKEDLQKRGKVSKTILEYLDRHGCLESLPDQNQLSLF
Chain of M-phase phosphoprotein 8 (Homo sapiens) (Q99549 whole entry, looked up): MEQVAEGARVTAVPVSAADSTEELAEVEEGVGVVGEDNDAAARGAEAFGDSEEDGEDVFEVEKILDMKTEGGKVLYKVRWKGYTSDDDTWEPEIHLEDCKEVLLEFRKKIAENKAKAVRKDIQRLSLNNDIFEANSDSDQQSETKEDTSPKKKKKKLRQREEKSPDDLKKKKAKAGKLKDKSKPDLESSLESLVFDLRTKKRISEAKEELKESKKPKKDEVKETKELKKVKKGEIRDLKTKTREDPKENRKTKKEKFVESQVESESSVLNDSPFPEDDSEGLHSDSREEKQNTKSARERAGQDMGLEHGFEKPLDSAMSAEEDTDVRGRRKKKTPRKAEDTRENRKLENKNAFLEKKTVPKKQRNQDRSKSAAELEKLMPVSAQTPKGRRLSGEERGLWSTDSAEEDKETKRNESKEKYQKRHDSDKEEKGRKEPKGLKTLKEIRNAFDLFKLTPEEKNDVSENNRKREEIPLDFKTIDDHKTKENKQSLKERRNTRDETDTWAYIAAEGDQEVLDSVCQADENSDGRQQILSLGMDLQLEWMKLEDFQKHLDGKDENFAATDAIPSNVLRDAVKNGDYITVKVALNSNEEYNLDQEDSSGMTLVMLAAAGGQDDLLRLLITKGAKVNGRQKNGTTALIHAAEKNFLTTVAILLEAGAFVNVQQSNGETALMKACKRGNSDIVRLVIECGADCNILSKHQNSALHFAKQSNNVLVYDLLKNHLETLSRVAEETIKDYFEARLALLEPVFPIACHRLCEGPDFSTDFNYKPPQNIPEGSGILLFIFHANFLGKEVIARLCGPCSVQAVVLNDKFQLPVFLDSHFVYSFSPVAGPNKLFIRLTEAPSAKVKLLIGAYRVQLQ
Chain of Chromobox protein homolog 1 (Homo sapiens) (P83916 whole entry, looked up): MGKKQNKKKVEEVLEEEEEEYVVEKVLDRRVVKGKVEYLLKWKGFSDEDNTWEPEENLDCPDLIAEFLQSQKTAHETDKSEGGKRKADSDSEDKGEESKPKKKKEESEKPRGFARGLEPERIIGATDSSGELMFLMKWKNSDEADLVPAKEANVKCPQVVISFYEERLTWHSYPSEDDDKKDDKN

C#C[C@]1(O)CC[C@H]2[C@@H]3CCC4=Cc5oncc5CC4(C)[C@H]3CCC21C (some centres not stated)
inactive: [1] | [2] | [3] | [4] | [5] | [6] | [7] | [8] | [9]

CCCCCCCCCCCCCCCCCC(=O)OC(CC(=O)O)C[N+](C)(C)C (configuration not stated)
active: [12] 11.2 µM
not listed: [13] | [14] | [15] | [16] | [17] | [18] | [19]
inactive: all other assays above

CO/N=C(\C(=O)N[C@@H]1C(=O)N2C(C(=O)O)=C(COC(C)=O)CS[C@H]12)c1csc(N)n1
inactive: [1] | [3] | [13] | [4] | [15] | [7] | [9] | [12] | [16]
active: [14] 8.49 µM | [8] 50.1 µM

Oc1ccc(C2CNCc3sccc32)cc1O (configuration not stated)
active: [18] 0.199 µM
not listed: [2] | [6] | [12] | [14] | [15] | [19]
inactive: all other assays above

CNC(=O)[C@H]1O[C@@H](n2cnc3c(NCc4cccc(I)c4)ncnc32)[C@H](O)[C@@H]1O
inactive: [1] | [2] | [3] | [4] | [5] | [6] | [7] | [9] | [18]

CNCC[C@H](Oc1ccc(C(F)(F)F)cc1)c1ccccc1
not listed: [8] | [10] | [12] | [13] | [14] | [17] | [18] | [19]
inactive: all other assays above

O=C(O)[C@@H]1C[C@H](C(=O)O)N1
not listed: [2] | [18] | [19]
inactive: all other assays above

Cc1cc(NC(=O)Nc2ccc3c(ccn3C)c2)sn1
not listed: [8] | [11] | [13] | [14] | [15] | [17] | [18] | [19]
inactive: all other assays above

Cc1ccc(O)c(N=Nc2ccccc2)n1
active: [14] 15.1 µM | [8] 44.7 µM
39.8 µM (active) and inactive: [7]
not listed: [2] | [6]
inactive: all other assays above

COc1ccc(/C=C/C(=O)Nc2ccccc2C(=O)O)cc1OC
not listed: [8] | [12] | [13] | [14] | [15] | [17] | [19]
inactive: all other assays above

Clc1ccc(N2CCN(Cc3cc4ccccn4n3)CC2)cc1
inactive: [1] | [3] | [13] | [4] | [14] | [5] | [6] | [7] | [9]

CCOC(=O)N1CCN(/[N+]([O-])=N/Oc2ccc([N+](=O)[O-])cc2[N+](=O)[O-])CC1
active: [6] 6.7 µM
inactive: [1] | [2] | [3] | [4] | [5] | [7] | [9] | [12] | [16]

NCCCCCCCCCCN
not listed: [2] | [11] | [14]
inactive: all other assays above

CC(C)(C)c1ccc(S(=O)(=O)/C=C/C#N)cc1
inactive: [1] | [2] | [3] | [4] | [5] | [9] | [11]
20 µM (active) and inactive: [7]
active: [6] 0.377 µM | [8] 44.7 µM

O=P(O)(O)C(Cl)(Cl)P(=O)(O)O
not listed: [2] | [7] | [8] | [10] | [11] | [14] | [17] | [19]
inactive: all other assays above

CN1CCc2cc(NC(=O)Nc3cccnc3)ccc21
not listed: [8] | [12] | [13] | [14] | [17] | [19]
inactive: all other assays above

NCC1OC(O[C@H]2[C@H](O)[C@@H](OC3C(O)C(N)CC(N)C3OC3OC(CO)C(O)C(O)C3N)O[C@@H]2CO)C(N)C(O)C1O (some centres not stated)
not listed: [2] | [10] | [11] | [14] | [16] | [17] | [19]
inactive: all other assays above
